In ChEMBL document CHEMBL3988442, “University of Dundee, Small-Polar-MMV Screening Library” (2021):

Target: T1, Aspartate--tRNA(Asp/Asn) ligase (Mycobacterium tuberculosis (strain ATCC 25618 / H37Rv)) (UniProt P9WFW3); also: in the data most compounds retested in dose-response had high values
T1 sequence (whole entry): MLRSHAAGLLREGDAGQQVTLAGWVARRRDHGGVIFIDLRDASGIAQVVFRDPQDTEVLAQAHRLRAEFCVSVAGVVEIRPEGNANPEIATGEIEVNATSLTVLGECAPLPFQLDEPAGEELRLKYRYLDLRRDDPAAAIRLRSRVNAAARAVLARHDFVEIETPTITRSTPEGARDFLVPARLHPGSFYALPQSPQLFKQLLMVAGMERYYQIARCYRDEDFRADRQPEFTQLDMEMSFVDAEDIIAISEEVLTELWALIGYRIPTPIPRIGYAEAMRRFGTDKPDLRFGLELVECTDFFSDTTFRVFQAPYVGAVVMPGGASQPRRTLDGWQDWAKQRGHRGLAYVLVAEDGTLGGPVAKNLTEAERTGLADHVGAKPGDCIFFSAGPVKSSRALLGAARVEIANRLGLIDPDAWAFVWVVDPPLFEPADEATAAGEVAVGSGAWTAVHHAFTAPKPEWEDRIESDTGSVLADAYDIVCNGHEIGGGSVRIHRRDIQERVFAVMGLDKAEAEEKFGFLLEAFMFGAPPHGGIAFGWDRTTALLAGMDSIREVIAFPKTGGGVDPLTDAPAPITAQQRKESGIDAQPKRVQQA
Assay: Assay for Asp RNA synthetase-1 from Mycobacterium tuberculosis
Format: functional
Parameters: scale not given: direction of the effect not stated beside the values
Conditions: 30 µM

Row | Compound | Percent Effect [%]
1 | O=C(C1CCCCN1Cc1nc(-c2ccco2)no1)N1CCCC1 (stereo not given) | 3.38
2 | CCOCC(=O)N1CCC(Oc2ccc(Cl)cn2)CC1 | -2.08
3 | O=C(c1cnccn1)N1CCOC2(CCN(Cc3ccsc3)CC2)C1 | -1.8
4 | Cc1ccc(C(=O)N2CCC3(CC2)NC(=O)CC3c2ccccc2)cn1 (stereo not given) | 3.23
5 | COc1ccc(-n2ncc(C(=O)NCC3COC(C)(C)O3)c2N)cc1 (stereo not given) | -2.49
6 | c1cc(-c2cnccn2)cc(-c2ccn(CCN3CCCC3)n2)c1 | 1.97
7 | CC(=O)c1c(F)cccc1N1CCC(CS(N)(=O)=O)CC1 | -3.49
8 | CCn1ccnc1CN1CCCN(C(=O)c2cc(Cl)c[nH]2)CC1 | -5.23
9 | Cc1nc(CN2CCC(CNC(=O)Nc3ccccn3)CC2)oc1C | 5.15
10 | Cc1cnn(CC2CCCN2C(=O)c2ccc3nnc(C)n3c2)c1 (stereo not given) | 0.189
11 | CN(C)C(=O)[C@H]1C[C@@H]2CN(S(=O)(=O)Cc3ccccc3)C[C@H]1O2 | 3.99
12 | O=C(c1ccoc1)N1CCC2(CC1)C(=O)Nc1ccccc12 | -1.51
13 | O=C(c1cnccn1)N1C[C@@H]2CC[C@H](C1)N(C(=O)Cc1ccsc1)C2 | -3.45
14 | CN(C)C(=O)COCc1cncc2c1CCN(Cc1cnn(C)c1)C2 | 6.12
15 | CCn1ccnc1CNCC1CCN(CC(O)c2ccccc2)CC1 (stereo not given) | -3.48
16 | O=C(Cn1cc(I)cn1)N1CCc2ccccc2C1 | 2.67
17 | Cc1ccccc1CN(C)Cc1nc2c(cnn2C)c(=O)[nH]1 | 0.633
18 | CCN(CC)C(=O)c1cc(C2CCCN2C)ccn1 (stereo not given) | 4.39
19 | Cc1cc(=O)n2ncnc2n1CC(O)c1ccccc1Cl (stereo not given) | -0.03
20 | CC(C(=O)Nc1ccc(N2CCCC2)nc1)n1ccnc1 (stereo not given) | 1.62

Row | Compound | Percent Effect [%]
21 | CC1CCCCN1Cc1ccc(-c2ccccc2C(=O)O)cc1 (stereo not given) | 5.63
22 | COc1ncccc1C(=O)NCC1Cc2ccccc2O1 (stereo not given) | 6.18
23 | Cc1ccc(N2CCCC(NCc3ccsc3)C2)nn1 (stereo not given) | 4.57
24 | Cc1nc(CN2CCc3nn(C(C)C)c(=O)cc3C2)oc1C | 7
25 | CCc1nc(C2CCCN2Cc2nc(C3CC3)no2)no1 (stereo not given) | -4.58
26 | CNC(=O)CS(=O)(=O)Cc1coc(-c2ccc(OC)cc2)n1 | -0.993
27 | Cc1ccoc1-c1nnc(CNCCn2cccn2)o1 | 0.914
28 | Cc1cccc(CN2C[C@@H]3COC[C@]3(CNC(=O)N3CCCC3)C2)n1 | 2.42
29 | O=C1CC2(CCCCN2C(=O)c2ccsc2)CN1CC1CC1 (stereo not given) | -2.94
30 | Cc1nc(-c2ccsc2)ccc1C(=O)NCCC1CCCO1 (stereo not given) | 0.767
31 | O=C(NCc1nnc2n1CCCC2)N(Cc1ccccc1F)C1CC1 | -1.44
32 | Cn1cc(C2COC3(CCN(C(=O)c4ccc(F)cc4)CC3)C2)cn1 (stereo not given) | 0.474
33 | c1cnn(C2CN(Cc3nc(-c4ccsc4)no3)C2)c1 | -1.81
34 | CCc1cccc(N2CCC(NC(=O)c3cc[nH]n3)CC2)c1 | 7.15
35 | CCN1CCN(C2CCN(Cc3nc4ccccc4o3)CC2)C1=O | 12.7
36 | Cc1nc(O)c2nnn(C[C@H]3CCCN3C(=O)c3cccc(F)c3)c2n1 | 2.16
37 | CCn1cc(CN(C)S(=O)(=O)c2ccc(Cl)cc2)cn1 | -1.31
38 | CCCc1ncc(C(=O)N2CCOC(c3nc(C)n[nH]3)C2)s1 (stereo not given) | 0.888
39 | c1cnc(N2CCC3(CCN(CC4CC4)CC3)CC2)nc1 | 0.564
40 | CCc1ccc(C(=O)N2CCC(c3nncn3CC)CC2)cc1 | -2.16

Target: Shiga toxin 2 (Escherichia coli O157:H7) (UniProt P09385+P09386)
Assay: E. coli 0.157:H7 Shiga Toxin SOP - stx2 screening assay
Format: functional
Parameters: scale not given: direction of the effect not stated beside the values
Conditions: 30 µM

Row | Compound | Percent Effect [%]
41 | O=C(C1CCCCN1Cc1nc(-c2ccco2)no1)N1CCCC1 (stereo not given) | 27.5
42 | CCOCC(=O)N1CCC(Oc2ccc(Cl)cn2)CC1 | -2.19
43 | O=C(c1cnccn1)N1CCOC2(CCN(Cc3ccsc3)CC2)C1 | -12.9
44 | Cc1ccc(C(=O)N2CCC3(CC2)NC(=O)CC3c2ccccc2)cn1 (stereo not given) | -13.9
45 | COc1ccc(-n2ncc(C(=O)NCC3COC(C)(C)O3)c2N)cc1 (stereo not given) | 7.2
46 | c1cc(-c2cnccn2)cc(-c2ccn(CCN3CCCC3)n2)c1 | -29.3
47 | CC(=O)c1c(F)cccc1N1CCC(CS(N)(=O)=O)CC1 | -2.68
48 | CCn1ccnc1CN1CCCN(C(=O)c2cc(Cl)c[nH]2)CC1 | -18.9
49 | Cc1nc(CN2CCC(CNC(=O)Nc3ccccn3)CC2)oc1C | -4.66
50 | Cc1cnn(CC2CCCN2C(=O)c2ccc3nnc(C)n3c2)c1 (stereo not given) | -37.5
51 | CN(C)C(=O)[C@H]1C[C@@H]2CN(S(=O)(=O)Cc3ccccc3)C[C@H]1O2 | -3.49
52 | O=C(c1ccoc1)N1CCC2(CC1)C(=O)Nc1ccccc12 | -2.64
53 | O=C(c1cnccn1)N1C[C@@H]2CC[C@H](C1)N(C(=O)Cc1ccsc1)C2 | -38.6
54 | CN(C)C(=O)COCc1cncc2c1CCN(Cc1cnn(C)c1)C2 | -43
55 | CCn1ccnc1CNCC1CCN(CC(O)c2ccccc2)CC1 (stereo not given) | 0.429
56 | O=C(Cn1cc(I)cn1)N1CCc2ccccc2C1 | -31
57 | Cc1ccccc1CN(C)Cc1nc2c(cnn2C)c(=O)[nH]1 | -4.87
58 | CCN(CC)C(=O)c1cc(C2CCCN2C)ccn1 (stereo not given) | 1.51
59 | Cc1cc(=O)n2ncnc2n1CC(O)c1ccccc1Cl (stereo not given) | -19.6
60 | CC(C(=O)Nc1ccc(N2CCCC2)nc1)n1ccnc1 (stereo not given) | -37.2

Row | Compound | Percent Effect [%]
61 | CC1CCCCN1Cc1ccc(-c2ccccc2C(=O)O)cc1 (stereo not given) | 25
62 | COc1ncccc1C(=O)NCC1Cc2ccccc2O1 (stereo not given) | 5.65
63 | Cc1ccc(N2CCCC(NCc3ccsc3)C2)nn1 (stereo not given) | 10.6
64 | Cc1nc(CN2CCc3nn(C(C)C)c(=O)cc3C2)oc1C | 0.318
65 | CCc1nc(C2CCCN2Cc2nc(C3CC3)no2)no1 (stereo not given) | -6.89
66 | CNC(=O)CS(=O)(=O)Cc1coc(-c2ccc(OC)cc2)n1 | -5.58
67 | Cc1ccoc1-c1nnc(CNCCn2cccn2)o1 | -39.9
68 | Cc1cccc(CN2C[C@@H]3COC[C@]3(CNC(=O)N3CCCC3)C2)n1 | 11.4
69 | O=C1CC2(CCCCN2C(=O)c2ccsc2)CN1CC1CC1 (stereo not given) | -8.01
70 | Cc1nc(-c2ccsc2)ccc1C(=O)NCCC1CCCO1 (stereo not given) | -18.3
71 | O=C(NCc1nnc2n1CCCC2)N(Cc1ccccc1F)C1CC1 | 7.01
72 | Cn1cc(C2COC3(CCN(C(=O)c4ccc(F)cc4)CC3)C2)cn1 (stereo not given) | 4.34
73 | c1cnn(C2CN(Cc3nc(-c4ccsc4)no3)C2)c1 | 23
74 | CCc1cccc(N2CCC(NC(=O)c3cc[nH]n3)CC2)c1 | 18.9
75 | CCN1CCN(C2CCN(Cc3nc4ccccc4o3)CC2)C1=O | 21.6
76 | Cc1nc(O)c2nnn(C[C@H]3CCCN3C(=O)c3cccc(F)c3)c2n1 | -4.92
77 | CCn1cc(CN(C)S(=O)(=O)c2ccc(Cl)cc2)cn1 | -34
78 | CCCc1ncc(C(=O)N2CCOC(c3nc(C)n[nH]3)C2)s1 (stereo not given) | 2.31
79 | c1cnc(N2CCC3(CCN(CC4CC4)CC3)CC2)nc1 | 6.17
80 | CCc1ccc(C(=O)N2CCC(c3nncn3CC)CC2)cc1 | 7.54
